In all, about 53,000 sequences went through this assay and about 3,700 (7%) were called active.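 The calls were made as follows: active = gene knockdowns whose robust z-score for IL-1 alpha signal is at least 2 or at most -2, so actives lie on both sides; inactive = the rest.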 This excerpt belongs to a sample that is enriched for actives.
Experiment: Components of the Cytosolic LPS Sensing Pathway: Gene Identification via Genome-wide siRNA Screen
Settings: RAW264.7 macrophages, IL-1a HTRF, actives lie on both sides, screened at 100 nM (by protocol), cells primed 5 h with Pam3CSK4 first
Text: Non-canonical inflammasome activation by cytosolic LPS is a critical component of the host response to Gram-negative bacterial infection, however we lack a comprehensive understanding of the cellular processes that control this pathway. Here we describe a genome-wide siRNA screen to identify genes regulating the mouse macrophage IL-1 alpha response to cytosolic LPS.
RAW264.7 cells were maintained in complete DMEM media, comprising DMEM with 4.5 g/L glucose, 10% FBS (Gemini Bio-Products, West Sacramento, CA), 2 mM Glutamine (Lonza) and 20 mM HEPES (Lonza), hereafter complete DMEM.
The RNAi screen was conducted in 384-well format using the Ambion Silencer Mouse Genome siRNA Library (#4391425), which consists of three unique, nonoverlapping, nonpooled siRNAs for each of 17,000 gene targets. siRNA reagents ([…]) were stamped into 384-well white flat-bottom microplates (Corning, 3570) using a Velocity11 VPrep liquid handling system (Agilent) integrated into a BioCel robotic platform (Agilent) in columns 1-22, leaving columns 23-24 empty for negative (Ambion, Negative control #1) and positive (mouse Casp4) controls, respectively. The median value of each plate's negative control column was used to normalize sample wells, and the positive control was used to assess transfection efficiency and assay performance.
Lipofectamine RNAiMAX Transfection Reagent ([…]; Invitrogen) was added in […] serum-free, antibiotic-free media to plate wells using a Thermo Scientific Matrix WellMate and Microplate Stacker. Plates were incubated for 45 min at room temperature to allow for the sufficient formation of siRNA-lipid complexes. Cells were seeded at a density of 1x10^4 cells per well in 20 microL media containing 20% (vol/vol) FBS without antibiotics. The final concentration of siRNA in each well was 100 nM. Cells were cultured for 48h at 37 degrees C in 5% CO2 before addition of […] of TLR ligand Pam3CSK4 for 5 hours. The medium was then removed, replaced with […] growth media and cell were transfected with […] of LipidA and TransIT-TKO (Mirus) for 24 hour. At the end of the LipidA treatment, […] of supernatant was transferred to a 384 Greiner Bio-one non-binding low volume plate and […] of IL-1a HTRF reagent (Cisbio, 62MIL1APEH) was added and incubated at room temperature overnight. The plates were read on an EnVision plate reader (PerkinElmer). Cell viability was measured by adding 20ul Cell Titer Glo to the original plate and running a luminescence read on the EnVision. The quantified IL-1a signal for each siRNA gene-targeted well was divided by the median of the negative control wells and multiplied by 100 to achieve a negative control normalized value for each well/siRNA. This normalized value was then used to generate a robust z-score by first taking the log of each value and then by subtracting the median and dividing by the […].

Row | Sequence | z-score
1 | GCUCCGAAGAGCUAAUACUTT against Tmem25 | 0.944 (inactive)
2 | GGACAAAAUUAGACCUUUGTT against Arf2 | 0.47 (inactive)
3 | UCUACAGGACUAUUAGAUUTT against Wnt6 | 0.563 (inactive)
4 | GCUCUGCAUGACCUUACCUTT against Ugt2b1 | 0.245 (inactive)
5 | GGCGAAUGUUUACGAGAACTT against Sh2d1b2 | 0.327 (inactive)
6 | CCGUAUGAACGUGUGAUAATT against Rasef | 0.142 (inactive)
7 | GGAAUGCAAAAAACUCUGGTT against Gzmg | 0.906 (inactive)
8 | CCAUAUGAGAAGAUGACACTT against Pdcl2 | -1.39 (inactive)
9 | GGUGCACAGAUGUCUUACCTT against Sec24d | -0.945 (inactive)
10 | GGAGAUAGGAUUGCUUGCATT against Mthfd1l | -2.3 (active)
11 | CCAAAACUAGGAAGAAACATT against Olfr716 | -2.3 (active)
12 | GCGAUGAUAAGUGCCUGGUTT against Stk31 | -1.58 (inactive)
13 | GCCUUAUGGUUUUGUAUUUTT against Nap1l1 | -2.38 (active)
14 | GGACAUGAAGAUCAAGUCCTT against Rps2 | -0.109 (inactive)
15 | GGGUACAAAGCAACAUUGGTT against Disp1 | 4.2 (active)
16 | GCCCUUGAACGGAGAAUAGTT against Brk1 | -1.59 (inactive)
17 | GCCAUAGGAGUGAUUGGAUTT against E130018O15Rik | -1.66 (inactive)
18 | GCAGAAGUCUCGUAUCCAGTT against Arl6ip4 | 0.337 (inactive)
19 | CCCAUAACCAGAAUUAAAGTT against Wdr64 | 0.454 (inactive)
20 | GGUGACUAGAAAAAUGGAUTT against Cd1d1 | 0.528 (inactive)
21 | GGAGGAAGAAGAGAUACCUTT against Foxh1 | -0.96 (inactive)
22 | GGUGGAUAUAAUAAUUGACTT against Tgfbr3 | 1.06 (inactive)

Row | Sequence | z-score
23 | GCCUAGACAAUGGUGACCUTT against Nsfl1c | -0.772 (inactive)
24 | GCCUGAAUUUAGUGUUAAGTT against Hnmt | 1.72 (inactive)
25 | GGAUAACUACAGGAAUAAGTT against Spam1 | -0.701 (inactive)
26 | GGCCUUGAGAGGCUAAUACTT against Spata20 | -1.27 (inactive)
27 | CGGUAUUUGUCUGUAUCCUTT against Npc2 | -1.71 (inactive)
28 | GGACUCAUUGACUUCAUCATT against Atg12 | -1.8 (inactive)
29 | GCUGCGUCCUAUGAGUUUATT against Drg2 | 1.72 (inactive)
30 | GGUGAAGAAGAGUCUCAAATT against Mrnip | 1.6 (inactive)
31 | GCAAUGACAGAACAUACAGTT against Cts7 | 1.67 (inactive)
32 | GGUGAAUACUUCAGAUACATT against Sult2b1 | -0.362 (inactive)
33 | UUGUGACCAAUUUCUGAAUTT against Pgbd1 | -0.594 (inactive)
34 | GGCAGAAUACUAUAUAUAGTT against Tmx2 | 0.879 (inactive)
35 | GGAUCAUCCAAGUGUUCCGTT against Olfr555 | 1.51 (inactive)
36 | AGUGAACAUCGAUCGCAUGTT against Gng8 | 0.937 (inactive)
37 | GCAAAAGUUCCAAAAAUCCTT against Cryba1 | 0.0525 (inactive)
38 | GGUCGUUCAGAAGCACCAGTT against Aldh16a1 | -1.31 (inactive)
39 | GCCUCAAUAAAUUGUCAGCTT against Slc25a17 | -0.0131 (inactive)
40 | GGAAGAGUGUUUAAACUAUTT against Kbtbd8 | -0.591 (inactive)
41 | GGGUAUGCAGAAGGGAACATT against Nrap | 0.424 (inactive)
42 | GGCCAAGUUUGACAAGGAATT against Nap1l5 | 2.32 (active)
43 | GGGUAAUUAUUGUUUUCUGTT against Eif4e3 | 2.19 (active)
44 | GGUUUUCCAUCUCCUCCAGTT against Klrc1 | 0.789 (inactive)

Row | Sequence | z-score
45 | GCCUGUCUGCCUUUGCUUCTT against H4c9 | 2.47 (active)
46 | GGACCAAUUGGAUCCUUUUTT against Olfr1340 | -1.6 (inactive)
47 | GGCAGAAAAGAUGGAAAAUTT against Evi5l | -2.1 (active)
48 | GGACAAAGAUAAUGGAAAATT against Erlec1 | 0.353 (inactive)
49 | GGAAGAUGUGAAAUUGCUUTT against Dars2 | 2.23 (active)
50 | GGUUCCUUCGUGAAUGUCATT against Glp1r | 0.0826 (inactive)
51 | CCGGCUAUGAAGAUGAGUATT against Cox6a1 | 3.21 (active)
52 | CCUCUCUUUAACAGGUCACTT against 1700034H15Rik | 1.35 (inactive)
53 | GGGUGCGGAAAUUCAUUAATT against Mpv17l2 | 0.803 (inactive)
54 | GCUUUUGUGACUCUGCUGATT against Raver1 | -1.41 (inactive)
55 | GGAUGAGGACACCAUUGAUTT against Sumo3 | 0.723 (inactive)
56 | GGCUGCUUUCUGAUGGUCATT against Marchf3 | 0.595 (inactive)
57 | GGUCUUUAGCAGAGAAAAUTT against Zfp420 | -0.201 (inactive)
58 | GGAGAGCUCCUAUAAUCCUTT against Plau | 0.267 (inactive)
59 | GCCACACGACAUGUGAUUCTT against C2cd4c | -0.0403 (inactive)
60 | GGUGAUUCAACUCACUUGUTT against Olfr1353 | -1.33 (inactive)
61 | GGGCUACACUUCUGUCUACTT against Nanos3 | -1.26 (inactive)
62 | GGGAAAACCAUACAAAAUATT against Olfr228 | -0.525 (inactive)
63 | GCGGGAGCUUAGCUUUUAUTT against G6pc3 | 3.33 (active)
64 | CUGUAAGGCGGAUAAGACCTT against Pantr1 | -1.42 (inactive)
65 | GGGAUAUUCAUUGACUUUGTT against Prr5 | -1.88 (inactive)
66 | GGUAUUGGAAAGUAGAAACTT against Igflr1 | 0.515 (inactive)

Row | Sequence | z-score
67 | CGGCCAUAUAAUUUUGAAUTT against Tbx20 | 0.233 (inactive)
68 | GGCAGGCAACCAAUCAAAUTT against Npepps | 1.29 (inactive)
69 | CCAAUUGAAACUCUUUUCCTT against Thada | 0.562 (inactive)
70 | GCAUGCUAGAAGCUAAAAATT against Golga3 | 1.48 (inactive)
71 | GGAGGGAAAACCACAAGACTT against Dppa4 | 0.514 (inactive)
72 | GCGACGGAAGUCUUUAUUATT against Nostrin | -0.163 (inactive)
73 | GCUAACUGCCUUGGGAAGATT against Lyl1 | 2.57 (active)
74 | GCCAUACCUUCAACUGUCGTT against Ncoa2 | -2.42 (active)
75 | GGACUUAUCACUAUUUGCATT against Dlgap3 | 0.782 (inactive)
76 | GGUGUCCCUUAAUGUGUCCTT against Heg1 | 0.671 (inactive)
77 | GGCAUUUCUGUUCUGUAAGTT against Sh3bgrl | -0.783 (inactive)
78 | CCCAGCAGAAUAACUGCCATT against Pantr1 | 2.55 (active)
79 | GCCUCUCAACUUAAUAACATT against Zup1 | -0.697 (inactive)
80 | GGAUAGCAUGCUUCCUGAGTT against Rhbdf2 | -2.19 (active)
81 | GGGCUCACAUUGUACACACTT against Nckap5 | 0.525 (inactive)
82 | GGAGAUUUCAUGAACUCUGTT against Srrm3 | -0.141 (inactive)
83 | GGACGGCAAAUUUGGUUUCTT against Mmp9 | 1.28 (inactive)
84 | GGAAACAGCACAACAAACGTT against Adam26a | 2.93 (active)
85 | GACCUGAAUAAAGACUGUCTT against Cort | 0.697 (inactive)
86 | GGGAUGUGUCCUGACUUUUTT against Zfp941 | -0.402 (inactive)
87 | GGGUUAGAGUAAGGUAUUATT against Tsn | -0.879 (inactive)
88 | GGUAGCAUGCUUUUGGUGCTT against Unkl | 0.329 (inactive)

Row | Sequence | z-score
89 | GGUCAAAUGCACCCGAUUATT against Hoxc10 | 2.44 (active)
90 | GCAUGUCGUCUGAGAAAGUTT against Pgr | -0.748 (inactive)
91 | CGGAGUAGCGAUUAUGGUGTT against Art5 | -0.535 (inactive)
92 | GUCUGUCAUUUGUGGAAAUTT against Olfr1495 | -2.17 (active)
93 | GGACUCAAAACCAUUUACATT against Dram1 | -1.13 (inactive)
94 | GGAUCUGUCUACUUUUCCUTT against Hikeshi | 0.777 (inactive)
95 | GGACCUGAGUUAGGAGAAUTT against Zfp105 | -2.06 (active)
96 | GGGAUUAAAAUCCUAUCUUTT against Eva1a | 0.857 (inactive)
97 | CCAUUGAGGUAAUGUUUGATT against Rmnd1 | 0.978 (inactive)
98 | GGCACUGUAAAUGUACUCATT against Rbak | -2.54 (active)
99 | GGAGAUUGACAUUAGCAACTT against Rps6ka2 | 3.02 (active)
100 | GCUAUGACAGUUAUGCUACTT against Cirbp | 0.874 (inactive)
101 | GGGUUUUGAGAUGUAAUGATT against Marchf8 | 0.0734 (inactive)
102 | GGCUGUGGUAGAAAAGCUGTT against Hspg2 | -1.65 (inactive)
103 | GGAGGAGCUGGAGAAAACATT against Psd4 | -0.43 (inactive)
104 | GCUCUAUAUCCAGGAAACUTT against Krtap6-2 | 0.0521 (inactive)
105 | GGACUAUCCUCACUCCCUUTT against Pigo | -0.0578 (inactive)
106 | GCACCCUACCUGCUAAUGUTT against Slitrk1 | 3.59 (active)
107 | GGGAAGCAACAUGAUUAAATT against Kat7 | 0.669 (inactive)
108 | AAAGGACUGCCUAAGACAATT against Vmn1r203 | -0.921 (inactive)

— PubChem BioAssay AID1508600 (Functional Genomics Laboratory (NCATS/FGL), 2020)
